The panel holds about 79,000 compounds, 15% with a hit somewhere; the sample as a whole holds those more often. Active and inactive are the calls of the source. No stated cut-off is given here; in the data, active means growth inhibition above about 70%; inactive means the rest.
Experiments:
[1] = NCI Yeast Anticancer Drug Screen. Data for the rad50 strain (AID 155);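 further: 0% = growth of vehicle-only cultures of the same strain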; conditions: S. cerevisiae rad50 strain growth inhibition, active compounds read high
Method in brief: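 A DNA repair-deficient yeast mutant serves as the test organism; compound-induced growth inhibition is calculated against vehicle-treated cells.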

[2] = NCI Yeast Anticancer Drug Screen. Data for the mec2-1 strain (AID 157); conditions: S. cerevisiae mec2-1 strain, active compounds read high
Method in brief: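 Yeast mec2-1 mutant treated with compound. Readout: growth inhibition vs vehicle controls.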

[3] = NCI Yeast Anticancer Drug Screen. Data for the sgs1 mgt1 strain (AID 161);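 further: 0% = growth of cultures given vehicle only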; conditions: S. cerevisiae sgs1 mgt1 strain, active compounds read high
Method in brief: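 Test agents were incubated with a DNA-repair-mutant yeast strain. Growth was then read and compared against vehicle-treated controls.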

[4] = NCI Yeast Anticancer Drug Screen. Data for the cln2 rad14 strain (AID 165);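 further: 0% = growth equal to vehicle treated cultures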; conditions: S. cerevisiae cln2 rad14 strain, active compounds read high
Method in brief: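 cln2 rad14 yeast strain; compound exposure; growth inhibition read vs vehicle controls.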

[5] = NCI Yeast Anticancer Drug Screen. Data for the bub3 strain (AID 167); conditions: S. cerevisiae bub3 mutant strain, active compounds read high
Method in brief: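 Inhibition values come from growth of compound-treated mutant yeast normalised to vehicle-treated controls.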

[6] = NCI Yeast Anticancer Drug Screen. Data for the mlh1 rad18 strain (AID 175); conditions: S. cerevisiae mlh1 rad18 strain growth inhibition, active compounds read high
Method in brief: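 Yeast w/ defined DNA-repair lesions; compound exposure; growth vs vehicle controls → % inhibition.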

[7] = at 5.0 µM (retest, dose inferred, filed as 0.5)
[8] = at 50.0 µM (retest, dose inferred, filed as 5.0)

Measured: growth inhibition

Nc1cc(Cl)ccc1SSc1ccc(Cl)cc1N
active: [2]; [8] 90% | [5]; [8] 98% | [6]; at 50.0 µM 73.3%
inactive: [1]; [7] 11% | [1]; [8] 58% | [1]; at 50.0 µM 49% | [2]; [7] 67% | [2]; at 50.0 µM 32.5% | [3]; [7] 46% | [3]; [8] 65% | [3]; at 50.0 µM 48.6% | [4]; [7] 22% | [4]; [8] 39% | [4]; at 50.0 µM -74.8% | [5]; [7] 58% | [5]; at 50.0 µM 50.6% | [6]; [7] 35% | [6]; [8] 51%

COC(=O)/C=C1/OC(c2ccccc2)=C(Br)C1=O
inactive: [1]; [7] 17% | [1]; [8] 17% | [2]; [7] 11% | [2]; [8] 11% | [3]; [7] 11% | [3]; [8] 11% | [4]; [7] -6% | [4]; [8] -6% | [5]; [7] -2% | [5]; [8] -2% | [6]; [7] 15% | [6]; [8] 15%
active: [1]; at 50.0 µM 89.3% | [2]; at 50.0 µM 91.3% | [3]; at 50.0 µM 86.5% | [4]; at 50.0 µM 88.3% | [5]; at 50.0 µM 88.5% | [6]; at 50.0 µM 85.3%

CC/C(=C(\CC)c1ccc(OCCN2CCOCC2)cc1)c1ccc(OCCN2CCOCC2)cc1
inactive: [1]; [7] 47% | [1]; [8] 63% | [2]; [7] 36% | [2]; [8] 62% | [3]; [7] 67% | [4]; [7] 62% | [4]; [8] 64% | [5]; [7] 59% | [5]; [8] 68% | [6]; [7] 30%
active: [1]; at 50.0 µM 82.8% | [2]; at 50.0 µM 70.5% | [3]; [8] 88% | [3]; at 50.0 µM 89% | [4]; at 50.0 µM 83.5% | [5]; at 50.0 µM 79.9% | [6]; [8] 72% | [6]; at 50.0 µM 87.8%

CC(=O)NC1CCCCC1CC1CCCCC1 (stereo not given)
inactive: [1]; [7] -146% | [1]; [8] -23% | [1]; at 50.0 µM 19.2% | [2]; [7] -48% | [2]; [8] -44% | [2]; at 50.0 µM 20.1% | [3]; [7] -63% | [3]; [8] -32% | [3]; at 50.0 µM 35.8% | [4]; [7] -57% | [4]; [8] -52% | [5]; [7] -68% | [5]; [8] -49% | [5]; at 50.0 µM 24% | [6]; [7] -125% | [6]; [8] -138% | [6]; at 50.0 µM 16.9%
active: [4]; at 50.0 µM 79.2%

O=C(CC(=O)c1ccc(O)cc1)c1ccccc1
active: [5]; [8] 89% | [6]; [8] 86%
inactive: [1]; [7] -1% | [1]; [8] 50% | [1]; at 50.0 µM 60.8% | [2]; [7] -13% | [2]; [8] 52% | [2]; at 50.0 µM 1.2% | [3]; [7] -1% | [3]; [8] 66% | [3]; at 50.0 µM 21.2% | [4]; [7] -1% | [4]; [8] 62% | [4]; at 50.0 µM 4.5% | [5]; [7] -6% | [5]; at 50.0 µM 48.7% | [6]; [7] 3% | [6]; at 50.0 µM 58%

COc1ccc(/C=C/c2ccnnc2)c(OC)c1OC
active: [2]; at 50.0 µM 79.5% | [6]; at 50.0 µM 93.7%
inactive: [1]; [7] -7% | [1]; [8] 6% | [1]; at 50.0 µM 53.2% | [2]; [7] -3% | [2]; [8] 8% | [3]; [7] -6% | [3]; [8] 5% | [3]; at 50.0 µM 28.6% | [4]; [7] -4% | [4]; [8] 39% | [4]; at 50.0 µM 52.8% | [5]; [7] -5% | [5]; [8] 15% | [5]; at 50.0 µM 39.3% | [6]; [7] -6% | [6]; [8] 2%

O=C(c1ccccc1)c1ccc(OCC2CO2)cc1 (stereo not given)
inactive: [1]; [7] 10% | [1]; at 50.0 µM 64.3% | [2]; [7] -2% | [2]; [8] 23% | [2]; at 50.0 µM 25% | [3]; [7] 10% | [3]; [8] 64% | [3]; at 50.0 µM 50.4% | [4]; [7] -5% | [4]; [8] 58% | [4]; at 50.0 µM 20.6% | [5]; [7] -1% | [5]; [8] 29% | [5]; at 50.0 µM 12.1% | [6]; [7] 7%
active: [1]; [8] 77% | [6]; [8] 74% | [6]; at 50.0 µM 71.9%

NC(CSSCC(N)=NCCCCCSC12CC3CC(CC(C3)C1)C2)=NCCCCCSC12CC3CC(CC(C3)C1)C2
inactive: [1]; [7] -2% | [1]; [8] 22% | [2]; [7] 1% | [2]; [8] 11% | [3]; [7] 1% | [3]; [8] 12% | [4]; [7] 3% | [4]; [8] 2% | [5]; [7] 5% | [5]; [8] 15% | [6]; [7] 0% | [6]; [8] 16%
active: [1]; at 50.0 µM 99.2% | [2]; at 50.0 µM 99.6% | [3]; at 50.0 µM 99.5% | [4]; at 50.0 µM 98.8% | [5]; at 50.0 µM 98.7% | [6]; at 50.0 µM 99.3%

CC(=O)Oc1c(Br)cc(Br)cc1Br
inactive: [1]; [7] 4% | [1]; [8] -4% | [1]; at 50.0 µM 9.35% | [2]; [7] -5% | [2]; [8] -34% | [2]; at 50.0 µM 6.7% | [3]; [7] 10% | [3]; [8] 4% | [3]; at 50.0 µM 4.5% | [4]; [7] 2% | [4]; [8] -2% | [4]; at 50.0 µM 1.2% | [5]; [7] 10% | [5]; [8] 6% | [5]; at 50.0 µM 9.1% | [6]; [7] 13% | [6]; [8] 20% | [6]; at 50.0 µM 0.9%

O=C(C[n+]1ccccc1Cl)c1ccc(F)cc1
active: [1]; [8] 99% | [2]; [8] 100% | [3]; [8] 99% | [4]; [8] 99% | [4]; at 50.0 µM 79.5% | [5]; [8] 99% | [6]; [8] 99%
inactive: [1]; [7] -3% | [1]; at 50.0 µM -8% | [2]; [7] -1% | [2]; at 50.0 µM -0.8% | [3]; [7] -1% | [3]; at 50.0 µM 11.7% | [4]; [7] -3% | [5]; [7] 4% | [5]; at 50.0 µM 1.45% | [6]; [7] -1% | [6]; at 50.0 µM -12%
